Data published in PubChem BioAssay (NCATS).
Results filed as inconclusive are left out. The source made the active and inactive calls. Unless noted, calls come from the whole dose curve; as a rule, active = well fitted curve in the direction sought with a large enough effect; inconclusive = small, poorly fitted or top-dose-only effect, or another doubt; inactive = no such curve, though single readings can be large; an effect the other way counts as inactive or inconclusive.

Key:
[1] = molecular target: Lysosomal acid glucosylceramidase (Homo sapiens) (UniProt P04062); assay: Glucocerebrosidase-p2 (AID 348; in the data active = potency below about 10 µM; note: potency is the fitted concentration of half-maximal effect); conditions: purified GBA, blue fluorogenic substrate, 40 min
Outline: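 Compounds titrated from 0.6 nM upwards against 0.2 nM enzyme in pH 5.9 citric acid/KH2PO4, taurocholate, tween-20; blue fluorogenic substrate 80 uM, 40 min room temperature, stopped and read Ex 365/Em 440 for AC50.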

[2] = AP1 Signaling Pathway (AID 357; active = well fitted curve in either direction with a large enough effect, not every such curve was filed as active; note: % is set by controls: 0 for no effect and ±100 for the full control effect); conditions: ME-180 AP-1-bla reporter, EGF-induced, beta-lactamase ratio, 5 h; at 7.69 µM (top of the series) unless noted
Outline: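 ME-180 cells with beta-lactamase reporter under AP-1 response element, stimulated with EC50 EGF; compounds tested in titration series, 5 h at 37 °C. CCF4 substrate added 2.5 h at room temperature; 460/530 nm emission ratio gave %activity and AC50.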

[3] = NFAT Signaling Pathway (AID 444; active = well fitted curve in either direction with a large enough effect, not every such curve was filed as active;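 note: carbachol stimulus at about its EC50 of 1 µM final; % is set by controls: 0 for no effect and ±100 for the full control effect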); conditions: Jurkat NFAT-bla M1, carbachol, beta-lactamase ratio, 5 h; at 7.69 µM (top of the series) unless noted
Outline: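 Jurkat cells carrying an NFAT-driven β-lactamase reporter and co-transfected muscarinic M1 receptor were treated with compound plus carbachol (1 uM final, an EC50 level) for 5 h at 37 °C. CCF4 loading followed for 1 h at RT; 460/530 nm ratio gave %activity.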

[4] = molecular target: Glucocorticoid receptor (Homo sapiens) (UniProt P04150); assay: GR-GFP Redistribution (AID 450;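 active = compounds whose dose series gives a full or clear partial fitted curve of increased nuclear translocation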; note: potency is the fitted concentration of half-maximal effect); conditions: U2OS GR-GFP nuclear translocation, laser cytometry, 2 h
[5] = molecular target: Glucocorticoid receptor (Homo sapiens) (UniProt P04150); assay: GR-EFC Redistribution (AID 451; calls by dose curve; note: potency is the fitted concentration of half-maximal effect); conditions: CHO-K1 GR-EFC translocation, beta-gal luminescence, 2 h
Outline: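 CHO-K1 cells stably expressing nuclear-localized β-gal enzyme acceptor and GR fused C-terminally to the enzyme donor fragment; ligand-driven nuclear translocation restores β-gal by complementation. Compounds titrated up to 46 uM final, 2 h at 37 °C; luminescence read.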

[6] = molecular target: Mitogen-activated protein kinase 10 (Mus musculus) (UniProt Q61831); assay: JNK3 AlphaScreen Assay (AID 530; active = well fitted curve in either direction with a large enough effect, not every such curve was filed as active;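 note: kinase came from lysate of stimulated human HepG2 cells; signal reports phosphorylation of biotinylated GST-cJun 1-79 at Ser73 with 10 µM ATP; % is set by controls: 0 for no effect and ±100 for the full control effect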); conditions: JNK3 lysate, c-Jun phosphorylation; series mostly up to 57.1 µM
Outline: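 JNK3 came from HepG2 lysates pre-activated with IL-1beta and TNF-alpha and phosphorylated biotinylated GST-cJun (1-79) at 10 uM ATP, pH 7.6, room temperature. Compounds were titrated. AlphaScreen signal used anti-phospho-cJun (Ser73) antibody.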

[7] = molecular target: 3',5'-cyclic-AMP phosphodiesterase 4B (Homo sapiens) (UniProt Q07343); assay: qHTS Assay for Inhibitors of PDE-IV (AID 607; active = well fitted activation curve with a large enough effect in the main read-out, with a control signal flat, not every such curve was filed as active; note: % of control where 0% means no effect); conditions: HEK293 ACTOne CNG channel cells, membrane potential fluorescence; series mostly up to 22.9 µM
Outline: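 Live HEK293 cells with a modified cyclic nucleotide-gated (CNG) channel report intracellular cAMP via membrane-potential dye fluorescence (ex 535/em 590 nm). Endogenous PDE-IV was targeted. Compounds were tested at up to 22.9 uM final; RO 20-1724 100 uM served as control.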

[8] = molecular target: Cytochrome P450 3A4 (Homo sapiens) (UniProt P08684); assay: qHTS Assay for Inhibitors and Substrates of Cytochrome P450 3A4 (AID 884); conditions: recombinant CYP3A4, Luciferin-PPXE luminescence; series mostly up to 57.1 µM; note: nearly all actives have a fitted effect of over 50% in size; note: potency is the fitted concentration of half-maximal effect
Outline: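 20 nM human CYP3A4 with 25 uM Luciferin-PPXE (at KM) in 200 mM KPO4, preincubated 10 min with compound; NADPH regeneration started a 60 min RT reaction. Luciferin detected by luminescence, normalized to 57 uM ketoconazole as full inhibition.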

[9] = Confirmation and Secondary Assay for Modulators of Hemoglobin Beta Chain Splicing at IVS2 654 locus (AID 910); conditions: HeLa EGFP-654 splicing reporter, GFP fluorescence, 48 h; series mostly up to 38.3 µM;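 note: per-well total GFP intensity by laser scanning cytometry after 2-day treatment; % of control where 0% means no effect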
Outline: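 HeLa cells stably carrying EGFP interrupted by mutant beta-globin IVS2-654 intron (CMV-driven) were treated with compound for 2 days at 37C; corrected splicing was scored as total peak GFP intensity per well (488 nm excitation, 500-520 nm emission).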

[10] = Confirmation and Secondary Assay for Modulators of Hemoglobin Beta Chain Splicing at IVS2 705 locus (AID 930); conditions: HeLa EGFP-705 splicing reporter, GFP fluorescence, 48 h; series mostly up to 38.3 µM;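 note: HeLa cells stably expressing the EGFP-705 splicing reporter; GFP fluorescence per well restored by corrected splicing of the IVS2-705 intron in EGFP; % of control where 0% means no effect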
Outline: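 Per-well GFP, captured at 1 x 8 µm resolution with 488 nm excitation, served as the read-out for HeLa EGFP-705 cells incubated 2 days with test compound versus DMSO.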

[11] = qHTS Assay for Lipid Storage Modulators (AID 1519; calls by dose curve); conditions: Drosophila S3 cells, BODIPY lipid droplet/cell ratio, laser cytometry, cells loaded with oleic acid
Outline: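 Cells seeded at 5,000 per well were treated with compounds over a concentration series and loaded with oleic acid (400 uM, as added). Lipid droplet fluorescence (488 nm excitation, 500-530 nm channel) was read by laser-scanning cytometry and normalized to 20 uM Triacsin C.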

[12] = molecular target: Ubiquitin carboxyl-terminal hydrolase 1 (Homo sapiens) (UniProt O94782); assay: Inhibitors of USP1/UAF1: Pilot qHTS (AID 504865); conditions: purified USP1/UAF1, Ub-rhodamine cleavage fluorescence; series mostly up to 54.9 µM;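 note: rhodamine fluorescence freed from ubiquitin-rhodamine substrate followed over time; top concentration of the series differs between compounds; % is set by controls: 0 for no effect and ±100 for the full control effect; nearly all actives have a fitted effect of over 35% in size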
Outline: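 USP1/UAF1 complex (1nM) preincubated with compound 15 min at room temperature, then Ub-Rho substrate (150nM final) added. Fluorescence read kinetically at 480/540 nm, 6 reads every 60 seconds. Buffer: 50mM HEPES pH 7.8, 0.5mM EDTA, 0.1 mg/ml BSA, 1mM TCEP, 0.01% Tween-20.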

[13] = molecular target: Cytochrome P450 1A2 (Homo sapiens) (UniProt P05177); assay: p450-cyp1a2 (AID 410; calls by dose curve; note: potency is the fitted concentration of half-maximal effect); conditions: recombinant CYP1A2, luciferin-ME demethylation, luminescence; series mostly up to 57 µM
Outline: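 Human CYP1A2 (20nM) demethylated Luciferin-ME at its Km (100uM) in 100mM KPO4. After 10 min compound preincubation, NADPH regeneration ran the reaction 60 min at room temperature. Luciferin was read by luminescence, normalized to 57 uM furafylline.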

[14] = Stat Signaling Pathway (AID 446; active = well fitted curve in either direction with a large enough effect, not every such curve was filed as active;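 note: ME-180 cervical cancer cells given 40 pM IL-6 alongside compound; SIE-controlled beta-lactamase reporter measured as 460/530 nm FRET emission ratio; % is set by controls: 0 for no effect and ±100 for the full control effect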); conditions: ME-180 (cervical carcinoma) SIE beta-lactamase reporter, IL-6 stimulated, 5 h; at 7.69 µM (top of the series) unless noted
Outline: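 IL-6/STAT signaling read in ME-180 cells via an SIE beta-lactamase reporter. Stimulus was 40 pM IL-6 (its AC50) for 5 hrs, so both activation and inhibition register.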

[15] = molecular target: Cytochrome P450 3A4 (Homo sapiens) (UniProt P08684); assay: qHTS Assay for Activators of Cytochrome P450 3A4 (AID 885); conditions: recombinant CYP3A4, Luciferin-PPXE luminescence, 60 min; series mostly up to 57.1 µM; note: nearly all actives have a fitted effect of over 65% in size
Outline: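 Quantitative HTS format: compounds preincubated with 20nM human CYP3A4 and Luciferin-PPXE substrate at KM, reaction started by NADPH regeneration, stopped after 60 min, luciferase luminescence read 20 min later.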

[16] = molecular target: Dual specificity protein kinase CLK4 (Homo sapiens) (UniProt Q9HAZ1); assay: qHTS Assay for Inhibitors of CDC-like Kinase 4 (ADP-FP Assay) (AID 1795); conditions: Transcreener ADP fluorescence polarization; series mostly up to 50 µM; note: % is set by controls: 0 for no effect and ±100 for the full control effect; nearly all actives have a fitted effect of over 60% in size
Outline: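 Recombinant human Clk4 (6.25 nM) phosphorylated RS repeat peptide (100 uM) with 1 uM ATP in Tris pH 7.5/MgCl2/EGTA/DTT/Triton buffer for one hour. ADP was quantified by Transcreener competitive fluorescence polarization against an ADP calibration curve.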

[17] = molecular target: Cytochrome P450 2C19 (Homo sapiens) (UniProt P33261); assay: qHTS Assay for Inhibitors and Substrates of Cytochrome P450 2C19 (AID 899); conditions: recombinant CYP2C19, luciferin-H EGE luminescence; series mostly up to 57.1 µM; note: potency is the fitted concentration of half-maximal effect; nearly all actives have a fitted effect of over 60% in size
Outline: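 In 50mM KPO4, the reaction held 5nM enzyme and KM-level (10uM) Luciferin-H EGE; it ran 60 min at 37C after NADPH regeneration and a 10 min compound preincubation. Luminescence values were scaled to 57uM ketoconazole as complete inhibition.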

[18] = measured here: cell count channel max response
[19] = measured here: lipid channel max response

Cytochrome P450 3A4 (Homo sapiens), sequence (P08684 whole entry, looked up): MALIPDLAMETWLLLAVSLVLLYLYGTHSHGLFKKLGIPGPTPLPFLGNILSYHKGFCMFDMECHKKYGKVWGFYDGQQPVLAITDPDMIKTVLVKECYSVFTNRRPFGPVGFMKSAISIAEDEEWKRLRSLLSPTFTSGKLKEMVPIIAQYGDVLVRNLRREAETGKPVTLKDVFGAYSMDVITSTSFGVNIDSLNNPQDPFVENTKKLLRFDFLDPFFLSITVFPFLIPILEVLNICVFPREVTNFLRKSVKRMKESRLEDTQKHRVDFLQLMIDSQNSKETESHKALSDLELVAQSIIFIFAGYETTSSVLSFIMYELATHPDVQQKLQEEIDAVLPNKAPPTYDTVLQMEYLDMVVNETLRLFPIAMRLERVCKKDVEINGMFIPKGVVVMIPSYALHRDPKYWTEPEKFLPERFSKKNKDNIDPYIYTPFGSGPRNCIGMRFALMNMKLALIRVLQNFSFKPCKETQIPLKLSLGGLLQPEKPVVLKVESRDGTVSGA
Lysosomal acid glucosylceramidase (Homo sapiens), sequence (P04062 whole entry, looked up): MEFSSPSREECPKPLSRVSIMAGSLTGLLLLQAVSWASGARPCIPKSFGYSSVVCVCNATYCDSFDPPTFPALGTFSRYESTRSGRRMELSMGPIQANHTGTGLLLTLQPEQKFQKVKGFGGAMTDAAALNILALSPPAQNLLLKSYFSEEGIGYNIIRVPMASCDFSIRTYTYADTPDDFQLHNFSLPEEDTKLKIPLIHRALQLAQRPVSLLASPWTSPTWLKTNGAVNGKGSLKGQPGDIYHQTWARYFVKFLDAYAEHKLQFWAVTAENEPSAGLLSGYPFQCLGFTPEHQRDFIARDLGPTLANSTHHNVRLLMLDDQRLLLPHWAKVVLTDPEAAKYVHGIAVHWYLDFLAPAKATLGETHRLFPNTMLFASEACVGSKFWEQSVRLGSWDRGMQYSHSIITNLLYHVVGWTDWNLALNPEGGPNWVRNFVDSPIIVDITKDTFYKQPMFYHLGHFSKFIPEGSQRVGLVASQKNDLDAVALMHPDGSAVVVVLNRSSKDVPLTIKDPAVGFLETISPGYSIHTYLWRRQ
Glucocorticoid receptor (Homo sapiens), sequence (P04150 whole entry, looked up, the tested form may be a part): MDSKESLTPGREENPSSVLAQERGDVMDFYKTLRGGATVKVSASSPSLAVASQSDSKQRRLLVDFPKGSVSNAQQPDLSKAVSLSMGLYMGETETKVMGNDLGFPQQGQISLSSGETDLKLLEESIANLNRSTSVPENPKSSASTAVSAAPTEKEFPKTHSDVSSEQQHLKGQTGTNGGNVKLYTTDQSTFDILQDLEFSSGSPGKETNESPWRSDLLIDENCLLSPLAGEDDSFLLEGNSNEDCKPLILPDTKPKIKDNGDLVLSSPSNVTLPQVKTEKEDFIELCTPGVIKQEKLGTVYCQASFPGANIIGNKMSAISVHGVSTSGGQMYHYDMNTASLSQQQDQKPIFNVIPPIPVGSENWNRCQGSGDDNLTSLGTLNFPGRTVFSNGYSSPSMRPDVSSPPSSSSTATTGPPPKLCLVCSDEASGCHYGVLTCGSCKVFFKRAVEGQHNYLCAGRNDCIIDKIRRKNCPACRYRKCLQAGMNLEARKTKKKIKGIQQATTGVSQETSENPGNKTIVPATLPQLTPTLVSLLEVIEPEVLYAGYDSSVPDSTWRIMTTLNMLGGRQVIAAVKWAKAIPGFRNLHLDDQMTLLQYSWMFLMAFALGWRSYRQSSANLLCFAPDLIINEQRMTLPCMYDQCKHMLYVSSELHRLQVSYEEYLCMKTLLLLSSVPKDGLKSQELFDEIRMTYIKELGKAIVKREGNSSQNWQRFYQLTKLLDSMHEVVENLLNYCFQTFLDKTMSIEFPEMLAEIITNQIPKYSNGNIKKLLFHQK
Ubiquitin carboxyl-terminal hydrolase 1 (Homo sapiens), sequence (O94782 whole entry, looked up): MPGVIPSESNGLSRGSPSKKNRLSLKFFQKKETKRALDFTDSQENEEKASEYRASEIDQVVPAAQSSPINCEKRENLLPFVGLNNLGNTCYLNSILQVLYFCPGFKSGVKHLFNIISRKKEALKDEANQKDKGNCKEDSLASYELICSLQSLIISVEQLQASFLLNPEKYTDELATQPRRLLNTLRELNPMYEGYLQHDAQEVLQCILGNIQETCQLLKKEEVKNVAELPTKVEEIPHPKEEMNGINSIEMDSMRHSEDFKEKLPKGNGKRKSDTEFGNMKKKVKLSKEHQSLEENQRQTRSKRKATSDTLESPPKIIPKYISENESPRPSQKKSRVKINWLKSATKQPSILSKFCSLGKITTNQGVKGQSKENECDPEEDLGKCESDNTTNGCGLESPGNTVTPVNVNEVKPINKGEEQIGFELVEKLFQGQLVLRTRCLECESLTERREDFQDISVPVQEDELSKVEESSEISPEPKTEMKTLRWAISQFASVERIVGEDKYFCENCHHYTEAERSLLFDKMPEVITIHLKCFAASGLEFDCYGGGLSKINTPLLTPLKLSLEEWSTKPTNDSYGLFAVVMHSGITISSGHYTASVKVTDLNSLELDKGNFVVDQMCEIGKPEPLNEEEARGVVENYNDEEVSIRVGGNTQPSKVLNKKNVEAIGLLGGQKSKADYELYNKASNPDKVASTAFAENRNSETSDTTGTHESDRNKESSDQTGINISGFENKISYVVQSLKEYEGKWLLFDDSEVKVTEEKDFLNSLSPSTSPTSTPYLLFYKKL
3',5'-cyclic-AMP phosphodiesterase 4B (Homo sapiens), sequence (Q07343 whole entry, looked up): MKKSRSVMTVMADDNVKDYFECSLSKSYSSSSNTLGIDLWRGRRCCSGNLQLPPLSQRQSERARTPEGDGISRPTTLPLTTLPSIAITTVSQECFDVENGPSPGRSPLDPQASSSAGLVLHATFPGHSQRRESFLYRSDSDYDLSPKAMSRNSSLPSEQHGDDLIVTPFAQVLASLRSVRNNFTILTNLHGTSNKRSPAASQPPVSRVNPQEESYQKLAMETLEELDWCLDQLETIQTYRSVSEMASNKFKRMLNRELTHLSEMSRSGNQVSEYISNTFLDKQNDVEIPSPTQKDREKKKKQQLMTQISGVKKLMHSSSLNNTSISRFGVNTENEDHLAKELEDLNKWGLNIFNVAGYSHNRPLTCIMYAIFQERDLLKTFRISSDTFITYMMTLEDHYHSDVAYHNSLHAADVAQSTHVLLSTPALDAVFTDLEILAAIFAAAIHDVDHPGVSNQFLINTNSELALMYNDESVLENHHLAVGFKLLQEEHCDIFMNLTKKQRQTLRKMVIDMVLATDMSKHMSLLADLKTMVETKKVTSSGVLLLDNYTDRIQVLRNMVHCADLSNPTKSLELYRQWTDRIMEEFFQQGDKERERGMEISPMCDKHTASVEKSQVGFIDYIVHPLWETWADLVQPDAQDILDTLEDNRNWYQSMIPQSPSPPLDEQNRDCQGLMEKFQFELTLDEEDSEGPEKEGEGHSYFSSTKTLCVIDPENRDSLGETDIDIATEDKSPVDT
Cytochrome P450 1A2 (Homo sapiens), sequence (P05177 whole entry, looked up): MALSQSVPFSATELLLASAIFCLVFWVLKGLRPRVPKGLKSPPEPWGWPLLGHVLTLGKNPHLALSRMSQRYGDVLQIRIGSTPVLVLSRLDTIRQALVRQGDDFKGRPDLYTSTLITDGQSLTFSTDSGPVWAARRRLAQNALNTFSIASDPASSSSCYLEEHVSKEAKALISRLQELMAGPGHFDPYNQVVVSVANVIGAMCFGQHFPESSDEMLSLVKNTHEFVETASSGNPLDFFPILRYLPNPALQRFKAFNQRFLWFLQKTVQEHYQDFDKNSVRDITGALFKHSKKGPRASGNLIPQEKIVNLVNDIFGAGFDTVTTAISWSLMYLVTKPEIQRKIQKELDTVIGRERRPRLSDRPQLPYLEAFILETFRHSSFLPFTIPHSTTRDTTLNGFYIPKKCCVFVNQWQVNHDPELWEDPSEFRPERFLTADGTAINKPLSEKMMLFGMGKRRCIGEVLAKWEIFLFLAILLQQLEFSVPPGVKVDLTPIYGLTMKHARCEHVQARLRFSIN
Dual specificity protein kinase CLK4 (Homo sapiens), sequence (Q9HAZ1 whole entry, looked up): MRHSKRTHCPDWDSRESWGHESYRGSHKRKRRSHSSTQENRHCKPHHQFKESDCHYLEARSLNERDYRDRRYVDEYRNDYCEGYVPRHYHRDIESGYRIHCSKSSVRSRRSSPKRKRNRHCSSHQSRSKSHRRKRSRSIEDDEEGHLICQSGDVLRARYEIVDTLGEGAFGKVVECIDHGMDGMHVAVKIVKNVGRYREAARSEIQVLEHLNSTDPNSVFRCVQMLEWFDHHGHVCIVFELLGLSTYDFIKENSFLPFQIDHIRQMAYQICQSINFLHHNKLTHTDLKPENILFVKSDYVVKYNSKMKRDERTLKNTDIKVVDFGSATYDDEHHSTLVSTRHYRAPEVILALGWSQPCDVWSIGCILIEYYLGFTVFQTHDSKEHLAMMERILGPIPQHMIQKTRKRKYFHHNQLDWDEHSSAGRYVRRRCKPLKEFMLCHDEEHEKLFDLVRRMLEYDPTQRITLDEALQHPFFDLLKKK
Cytochrome P450 2C19 (Homo sapiens), sequence (P33261 whole entry, looked up): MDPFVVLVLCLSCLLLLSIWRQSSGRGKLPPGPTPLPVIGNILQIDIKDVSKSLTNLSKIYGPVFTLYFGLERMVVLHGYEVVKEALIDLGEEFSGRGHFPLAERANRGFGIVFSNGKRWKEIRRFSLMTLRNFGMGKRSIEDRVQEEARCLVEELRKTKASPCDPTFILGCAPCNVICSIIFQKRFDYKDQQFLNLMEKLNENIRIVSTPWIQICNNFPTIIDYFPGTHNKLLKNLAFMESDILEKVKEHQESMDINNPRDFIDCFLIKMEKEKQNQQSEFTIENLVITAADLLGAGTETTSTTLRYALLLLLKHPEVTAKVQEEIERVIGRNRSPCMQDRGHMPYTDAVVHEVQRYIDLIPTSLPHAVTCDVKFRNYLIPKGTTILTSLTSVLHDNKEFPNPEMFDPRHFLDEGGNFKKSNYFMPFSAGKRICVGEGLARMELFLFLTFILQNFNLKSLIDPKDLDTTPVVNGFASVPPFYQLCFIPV

CC(C)(S)[C@H](N)C(=O)O
inactive: Potency [1] > 11.4 µM | activity change, negative = inhibition [2] 1.59% | activity change, negative = inhibition [3] 8.46% | Potency [4] > 46 µM | Potency [5] > 9.22 µM | activity change, negative = inhibition [6] 1.55% [at 11.4 µM] | Potency [7] | Potency [8] | Potency [9] | outcome [10] | activity change, negative = inhibition ([11]; at 57.5 µM (top of the series)) 4.84%
10.4%: max response [11, 18]
19.3%: max response [11, 19]

COS(C)(=O)=O
4.2%: max response [11, 19]
-1.86%: max response [11, 18]
inactive: Potency [6] | Potency [8] | Potency [9] | outcome [10] | activity change, negative = inhibition ([11]; at 57.5 µM (top of the series)) 5.21% | Potency [12]

CN1C(CC(=O)c2ccccc2)CCCC1CC(O)c1ccccc1 (centres undefined)
inactive: Potency [8] | Potency [9] | outcome [10] | activity change, negative = inhibition ([11]; at 57.5 µM (top of the series)) -2.13% | Potency [12]
13%: max response [11, 18]
12.2%: max response [11, 19]

COc1ccc2ccc(=O)oc2c1
5.5%: max response [11, 19]
-2.86%: max response [11, 18]
inactive: Potency [8] | outcome [10] | activity change, negative = inhibition ([11]; at 57.5 µM (top of the series)) 7.71% | Potency [12]

Cc1cnc(CNc2ncnc3ccc(-c4ccccc4C(F)(F)F)cc23)cn1
7.96%: max response [11, 19]
active: Potency [13] 12.6 µM | Potency [8] 2 µM
8.56%: max response [11, 18]
inactive: Potency [1] > 11.4 µM | activity change, negative = inhibition [2] 15.7% | activity change, negative = inhibition [3] -22.4% | activity, negative = inhibition [14] -29.2% | Potency [4] > 46 µM | Potency [5] > 46 µM | Potency [6] | Potency [7] | Potency [15] | activity change, negative = inhibition ([11]; at 57.5 µM (top of the series)) 0.934% | Potency [16] | Potency [12]

CC12CC[C@@H]3c4ccc(OS(=O)(=O)O)cc4CC[C@H]3C1CCC2=O (some centres undefined)
inactive: activity change, negative = inhibition [2] 19.9% [at 17.2 µM] | activity change, negative = inhibition [3] -17.6% [at 17.2 µM] | activity, negative = inhibition [14] -9.95% [at 17.2 µM] | Potency [4] > 20.6 µM | Potency [5] > 20.6 µM | Potency [6] | Potency [7] | activity change, negative = inhibition ([11]; at 25.7 µM (top of the series)) -2.17% | Potency [12]
-17.7%: max response [11, 19]
-14.5%: max response [11, 18]

FC(F)(F)c1ccccc1-c1ccc2ncnc(N3CCOCC3)c2c1
inactive: Potency [1] > 11.4 µM | activity, negative = inhibition [14] 4.75% | Potency [4] > 46 µM | Potency [5] > 46 µM | Potency [6] | Potency [15] | activity change, negative = inhibition ([11]; at 57.5 µM (top of the series)) 5.7% | Potency [16] | Potency [12]
20.5%: max response [11, 18]
active: Potency [13] 0.251 µM | Potency [17] 0.631 µM
23.6%: max response [11, 19]
